According to the antibiotic and cytotoxicity screens of Wong et al. (2023):
The campaign covered roughly 39,000 compounds. About 3,300 (8.5%) were called active. The entries come from a sample that favours actives as a whole.

Tested on: HepG2
Experiment: cytotoxicity call (relative viability < 0.9)
Settings: 10 µM

| SMILES | cytotoxicity call |
| --- | --- |
| C[C@@H]1CN([C@H](C)CO)C(=O)c2cc(NC(=O)Nc3ccc4c(c3)OCO4)ccc2O[C@@H](C)CCCCO[C@@H]1CN(C)Cc1ccccc1 | inactive |
| CN(CC=Cc1ccccc1)Cc1cccc2ccccc12.Cl | inactive |
| COc1ccc(S(=O)(=O)Nc2ccc3c(c2)C(=O)N([C@@H](C)CO)C[C@@H](C)[C@@H](CN(C)Cc2ccc(Cl)c(Cl)c2)OCCCC[C@@H](C)O3)cc1 | active |
| CC(=O)NCCCC[C@@H]1NC(=O)[C@@H]2C[C@H](C(=O)NCCCCCNC(=O)CS)[C@H](c3cccc(OCCO)c3)N2C1=O | inactive |
| C[C@@H]1CCCCO[C@@H](CN(C)Cc2ccc(C(F)(F)F)cc2)[C@@H](C)CN([C@H](C)CO)C(=O)c2cc(NC(=O)Nc3ccc(F)cc3)ccc2O1 | inactive |
| Cc1ccc(S(=O)(=O)Nc2ccc3c(c2)C(=O)N([C@@H](C)CO)C[C@@H](C)[C@H](CN(C)S(=O)(=O)c2ccc(F)cc2)O3)cc1 | inactive |
| CNC(=O)c1c(F)cccc1Nc1nc(Nc2cc3c(cc2OC)CCN3C(=O)CN(C)C)nc2[nH]ccc12 | active |
| O=C(CN1C(=O)c2ccccc2C1=O)N1CCNCC1 | inactive |
| C[C@H](N)c1ccc(Cl)cc1 | inactive |
| O=C(C[C@@H]1C[C@@H]2c3cc(NC(=O)C4CCOCC4)ccc3O[C@@H]2[C@H](CO)O1)NCc1ccc2c(c1)OCO2 | inactive |
| C[C@@H]1CCCCO[C@H](CN(C)Cc2ccc(C(F)(F)F)cc2)[C@@H](C)CN([C@H](C)CO)C(=O)c2cc(NC(=O)Nc3ccc(C(F)(F)F)cc3)ccc2O1 | active |
| C[C@@H]1CN([C@@H](C)CO)C(=O)c2cc(-c3ccc(C(=O)N(C)C)cc3)cnc2O[C@@H]1CN(C)C(=O)c1cccnc1 | inactive |
| CN(C)CCN(Cc1ccccc1)c1ccccn1.O=C(O)CC(O)(CC(=O)O)C(=O)O | active |
| Cc1ccc(OC(=O)n2c3ccccc3c3ccccc32)cc1 | inactive |
| COc1ccc(S(=O)(=O)Nc2ccc3c(c2)C(=O)N([C@H](C)CO)C[C@H](C)[C@@H](CN(C)Cc2ccc(C(F)(F)F)cc2)OCCCC[C@H](C)O3)cc1 | inactive |
| C[C@@H]1CCCCO[C@@H](CN(C)Cc2ccc(C(F)(F)F)cc2)[C@H](C)CN([C@H](C)CO)C(=O)c2cc(NC(=O)Nc3ccc(C(F)(F)F)cc3)ccc2O1 | inactive |
| C[C@@H]1CN([C@@H](C)CO)C(=O)Cc2cc(NC(=O)C3CCCCC3)ccc2O[C@@H]1CN(C)Cc1ccc(C(F)(F)F)cc1 | active |
| C[C@@H]1CN([C@@H](C)CO)C(=O)c2cc(NC(=O)Nc3ccc4c(c3)OCO4)ccc2O[C@@H](C)CCCCO[C@@H]1CN(C)Cc1ccccc1 | active |
| O=C(/C=C/c1cccc(-c2cn(CC(=O)N3CCC4(CC3)C(=O)NCN4c3ccccc3)nn2)c1)NO | inactive |
| C[C@@H]1CCCCO[C@H](CN(C)C(=O)NC2CCCCC2)[C@@H](C)CN([C@H](C)CO)C(=O)c2cc(NC(=O)CCCCCC(=O)Nc3ccccc3N)ccc2O1 | inactive |
| C[C@@H]1CN([C@H](C)CO)C(=O)c2cc(NC(=O)Nc3ccc(C(F)(F)F)cc3)ccc2O[C@@H](C)CCCCO[C@H]1CN(C)Cc1ccc(C(F)(F)F)cc1 | active |
| Cc1ccc(S(=O)(=O)Nc2ccc3c(c2)C(=O)N([C@H](C)CO)C[C@@H](C)[C@H](CN(C)C(=O)Nc2ccc(C(F)(F)F)cc2)OCCCC[C@@H](C)O3)cc1 | inactive |

| SMILES | cytotoxicity call |
| --- | --- |
| Cc1ccc(S(=O)(=O)Nc2ccc3c(c2)C(=O)N([C@H](C)CO)C[C@H](C)[C@@H](CN(C)S(=O)(=O)c2ccc(F)cc2)OCCCC[C@H](C)O3)cc1 | inactive |
| O=C1O[C@H](c2ccccc2)[C@H](c2ccccc2)N2[C@H]1[C@@H](C(=O)NC[C@@H](O)c1ccccc1)[C@]1(C(=O)Nc3ccc(C#CC4=CCCCC4)cc31)[C@H]2c1ccccc1OCCO | active |
| C[C@]12CC3CC(N)(C1)C[C@@](C)(C3)C2 | inactive |
| C[C@@H]1CCCCO[C@H](CN(C)C(=O)Nc2ccc(C(F)(F)F)cc2)[C@@H](C)CN([C@@H](C)CO)C(=O)c2cc(NC(=O)Cc3ccccc3)ccc2O1 | inactive |
| Cc1ccc(S(=O)(=O)N(C)C[C@H]2Oc3ccc(NS(=O)(=O)c4cccs4)cc3C(=O)N([C@H](C)CO)C[C@H]2C)cc1 | inactive |
| O=C(C1=C[C@@H](c2coc3ccccc3c2=O)C[C@@H](OCCCCO)O1)N1CCN(Cc2ccc3c(c2)OCO3)CC1 | inactive |
| OCc1cc(O)c2c(O)c3c(O)cccc3c(O[C@@H]3O[C@H](CO)[C@H](O)[C@@H](O)[C@H]3O)c2c1 | inactive |
| C[C@H]1CN([C@@H](C)CO)C(=O)c2cccc(NC(=O)C3CCCCC3)c2O[C@H]1CN(C)S(=O)(=O)c1cn(C)cn1 | inactive |
| CCNC(=O)C[C@H]1CC[C@H](NC(=O)C2CC2)[C@H](CO)O1 | inactive |
| C[C@@H]1CCCCO[C@H](CN(C)Cc2ccc(C(=O)Nc3ccccc3N)cc2)[C@@H](C)CN([C@@H](C)CO)C(=O)c2cc(N(C)C)ccc2O1 | inactive |
| Cc1cc(=O)n2ncnc2n1CC(=O)NN | inactive |
| COc1cccc(S(=O)(=O)Nc2ccc3c(c2)[C@@H]2C[C@@H](CC(=O)NCCc4ccccc4)O[C@@H](CO)[C@@H]2O3)c1 | inactive |
| CCC(=O)N[C@H]1CC[C@@H](CC(=O)OC)O[C@@H]1CO | inactive |
| C[C@H]1CN([C@@H](C)CO)C(=O)c2cc(NS(=O)(=O)c3ccc(Cl)cc3)ccc2O[C@@H]1CN(C)Cc1ccc(-c2ccccc2)cc1 | inactive |
| C[C@@H]1CCCCO[C@H](CN(C)C(=O)c2ccncc2)[C@@H](C)CN([C@H](C)CO)C(=O)c2cc(NC(=O)C3CCCCC3)ccc2O1 | inactive |
| C[C@H](CO)N1C[C@H](C)[C@@H](CN(C)Cc2ccc3c(c2)OCO3)Oc2ccc(NS(=O)(=O)c3ccccc3)cc2CC1=O | inactive |
| COc1ccc(S(=O)(=O)N(C)C[C@H]2Oc3ccc(NS(C)(=O)=O)cc3CC(=O)N([C@@H](C)CO)C[C@@H]2C)cc1 | inactive |
| CC(=O)N1[C@H](CO)[C@@H](c2ccccc2)[C@@H]1CNC(=O)CN1CCOCC1 | inactive |
| O=C(Nc1ccc(-c2nc3cc(NC(=O)c4ccccc4[N+](=O)[O-])ccc3o2)cc1)c1ccccc1[N+](=O)[O-] | active |
| C[C@H](CO)N1C[C@H](C)[C@@H](CN(C)Cc2ccc(C(F)(F)F)cc2)Oc2ccc(NC(=O)Nc3ccc(C(F)(F)F)cc3)cc2CC1=O | active |
| Cc1noc(C)c1NC(=O)N(C)C[C@H]1Oc2ccc(NS(C)(=O)=O)cc2CC(=O)N([C@@H](C)CO)C[C@H]1C | inactive |
